Screens: PubChem, National Center for Advancing Translational Sciences (NCATS)
JMJD2A Tudor: JMJD2A Tudor domain (human) inhibition | O75164 | AlphaScreen JMJD2A-Tudor / H3K4me3 peptide binding | Potency, µM (titrated, usually from 114 µM), inactives show at the highest dose activity change, negative = inhibition, actives largely listed as inhibitors | 4.4% of 390,000 active | AID 504339; further: potency means the concentration at half of the fitted maximal effect; on the % scale 0 is the no-effect control and ±100 the full control effect; nearly all actives have a fitted effect of over 50% in size
Target sequence (O75164 whole entry, looked up, the tested form may be a part): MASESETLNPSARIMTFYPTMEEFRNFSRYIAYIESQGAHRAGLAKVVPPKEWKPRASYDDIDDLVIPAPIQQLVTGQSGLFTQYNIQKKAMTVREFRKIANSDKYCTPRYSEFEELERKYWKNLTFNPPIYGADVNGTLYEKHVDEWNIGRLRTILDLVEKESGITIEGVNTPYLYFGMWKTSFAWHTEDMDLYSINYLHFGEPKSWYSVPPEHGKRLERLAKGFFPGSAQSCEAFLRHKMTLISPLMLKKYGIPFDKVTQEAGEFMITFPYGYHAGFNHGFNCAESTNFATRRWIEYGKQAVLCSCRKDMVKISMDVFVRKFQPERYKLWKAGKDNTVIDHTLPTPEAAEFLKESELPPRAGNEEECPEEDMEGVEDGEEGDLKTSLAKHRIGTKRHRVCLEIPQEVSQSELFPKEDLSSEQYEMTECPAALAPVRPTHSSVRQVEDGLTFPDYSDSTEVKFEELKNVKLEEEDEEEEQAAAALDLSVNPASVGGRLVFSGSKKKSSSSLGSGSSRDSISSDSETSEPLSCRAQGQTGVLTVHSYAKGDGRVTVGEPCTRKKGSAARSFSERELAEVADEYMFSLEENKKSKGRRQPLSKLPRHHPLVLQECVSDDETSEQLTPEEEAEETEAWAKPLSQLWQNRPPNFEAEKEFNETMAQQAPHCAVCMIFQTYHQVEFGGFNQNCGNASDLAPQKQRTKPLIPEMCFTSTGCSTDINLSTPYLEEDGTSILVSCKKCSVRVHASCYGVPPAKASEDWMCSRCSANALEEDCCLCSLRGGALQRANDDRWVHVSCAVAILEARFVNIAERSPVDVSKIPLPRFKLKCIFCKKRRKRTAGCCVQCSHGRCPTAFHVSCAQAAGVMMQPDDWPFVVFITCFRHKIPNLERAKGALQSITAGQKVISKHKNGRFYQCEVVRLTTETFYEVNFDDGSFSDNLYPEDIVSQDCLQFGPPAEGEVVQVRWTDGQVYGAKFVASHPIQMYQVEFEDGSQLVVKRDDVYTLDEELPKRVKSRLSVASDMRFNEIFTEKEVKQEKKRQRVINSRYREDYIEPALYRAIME
Six1-Eya2 inh: Six1/Eya2 interaction inhibition; 0.56% of 360,000 active; activity change, % (concentration not given with the values); AlphaScreen GST-Six1/His-Eya2 binding, biochemical; hits give low values; Q15475+O00167; in the data active means activity change below about -65%; inconclusive means mostly about -30% to -63%; further: on the % scale 0 is the no-effect control and ±100 the full control effect
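Compounds are tested against tagged Six1 and Eya2 proteins bridged by glutathione donor and nickel acceptor beads; after a one-hour incubation at 37 °C without light, AlphaScreen emission is recorded.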
HP1b binding inh: blocks HP1-beta chromodomain binding to methylated histone tails; P83916; AlphaScreen HP1-beta / biotin-H3K9me3 peptide binding; Potency, µM (series often up to 114 µM), for inactives: top-dose activity change, negative = inhibition, actives largely listed as inhibitors; 0.56% of 390,000 active; AID 540317; further: potency means the concentration at half of the fitted maximal effect; nearly all actives have a fitted effect of over 70% in size
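HP1-beta protein (50 nM final) preincubated 30 min at room temperature with biotinylated H3(1-18)K9me3 peptide (50 nM) in PBS pH 7.4, 0.01% Tween-20, then compound added for 30 min. AlphaScreen streptavidin donor/nickel chelate acceptor beads (10 ug/mL final), 30 min dark, luminescence read.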
BAZ2B block: inhibitors of human BAZ2B bromodomain | Q9UIF8 | AlphaScreen BAZ2B-H3K14Ac peptide displacement | Potency, µM (doses to about 114 µM), inactives show at the top dose activity change, negative = inhibition, most hits filed as inhibitors | 4.4% of 360,000 active; further: potency means the concentration at half of the fitted maximal effect; on the % scale 0 is the no-effect control and ±100 the full control effect; nearly all actives have a fitted effect of over 60% in size
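Compounds, titrated to a top concentration of 110 uM, were incubated 30 min at room temperature with preformed BAZ2B/acetyl-K14 H3 peptide complex (50 nM each). Proximity signal was measured by AlphaScreen after 20 min with beads.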
G9a inh-1: inhibitors of human histone lysine methyltransferase G9a. Q96KQ7. G9a H3K9 monomethylation, AlphaScreen, 2 h. Potency, µM (highest dose often 102 µM), without a hit: top-dose activity, negative = inhibition, hits mostly inhibitors. 8.8% of 350,000 active; further: potency means the concentration at half of the fitted maximal effect; on the % scale 0 is the no-effect control and ±100 the full control effect; nearly all actives have a fitted effect of over 75% in size
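Using a bead-based AlphaScreen, monomethylated H3K9 product from 2 h room-temperature reactions (G9a 20 nM, peptide 500 nM, SAM 20 uM) was detected with 0.5 ug/mL rabbit anti-H3K9me1 antibody.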
CtBP-E1A blk: CtBP/E1A binding inhibition. AlphaScreen GST-E1A/His-CtBP binding, 1536-well; hits give low values. activity change, % (test concentration not listed). 0.49% of 340,000 active; in the data active means activity change below about -65%; inconclusive means mostly about -30% to -63%; further: on the % scale 0 is the no-effect control and ±100 the full control effect
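GST-E1A and His-tagged CtBP (125 nM each as 5X stock) were preincubated with pin-transferred compound for 2 h at 37 °C in the dark, then glutathione donor and nickel acceptor beads were added for 1 h before AlphaScreen reading.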
JMJD2E inh: JMJD2E (human) demethylase inhibition, confirmation | AID 2677 | Potency, µM (doses to about 56.8 µM), for inactives: top-dose activity change, negative = inhibition, actives largely listed as inhibitors | shares compounds with JMJD2A Tudor | Recombinant JMJD2E, FDH-coupled NADH fluorescence (FDH is formaldehyde dehydrogenase) | 93% of 140 active
FDH inh: FDH (Pseudomonas putida) inhibition counter-screen; shares compounds with JMJD2A Tudor; AID 2680; 10% of 140 active; Potency, µM (doses to about 56.7 µM), for the others: at the highest dose activity, negative = inhibition, actives largely listed as inhibitors; FDH enzyme assay, NADH fluorescence kinetic
G9a inh-2: confirmation of human histone methyltransferase G9a inhibitors; shares compounds with JMJD2A Tudor; G9a H3K9 monomethylation, AlphaScreen, 2 h; Potency, µM, usual class: inhibitors; 89% of 370 active; further: potency means the concentration at half of the fitted maximal effect; nearly all actives have a fitted effect of over 65% in size
RGS4 inh: confirmation of human RGS4 inhibitors; shares compounds with JMJD2A Tudor; RGS4 GAP activity, Transcreener GDP fluorescence polarization; Potency, µM, most hits filed as inhibitors; 80% of 25 active; AID 602388
The depositor's hits bear a star; ? = inconclusive; · = not tested or not shown; [ ] = another dose, or the depositor's remark. A selection: hits, their analogues and other compounds. The true share with any hit is near 10%. Unless noted, the call rests on the fitted dose curve; in most records, active means well fitted curve in the direction sought with a large enough effect; inconclusive means small, poorly fitted or top-dose-only effect, or another doubt; inactive means no such curve, though single readings can be large; an effect the other way counts as inactive or inconclusive.

SMILES | JMJD2A Tudor | Six1-Eya2 inh | HP1b binding inh | BAZ2B block | G9a inh-1 | CtBP-E1A blk | G9a inh-2 | others
O=[N+]([O-])c1ccccc1-c1ccc(/C=N/n2cnnc2)o1 | -29.1% | -6.1 | -2.5% | -6.2% | -1.0% | -6.6 | ·
CCCOc1ccc(C(=O)Nc2ccc(N(C)C)cc2)cc1 | -26.7% | -11.7 | 12.2% | -30.0% | ? | -5.0 | 1*
NC(=O)c1ccc(-n2nnnc2SCC(=O)c2ccc(O)c(O)c2)cc1 | ? | -24.7 | -10.1% | ? | 11.2µM* | ? | · | JMJD2E inh=7.94µM*;FDH inh=-25.9%
CCOc1cc(C(=S)N2CCCC2)ccc1OCc1ccccc1 | -20.4% | -3.0 | 2.5% | -30.5% | 1.2% | -15.2 | ·
CCC(C)/C(C)=N/NC(=O)CSc1nc2ccccc2[nH]1 (stereo not given) | -19.6% | -10.1 | 34.0% | -17.9% | 16.2% | -13.3 | ·
COc1ccc2cnnc(SCC(=O)Nc3ccccc3)c2c1OC | -10.8% | -2.9 | 30.5% | 6.9% | 3.4%[59 µM] | -14.0 | ·
O=C(OCC(=O)c1ccccc1Br)c1ccccn1 | 8.91µM* | ? | 2.8% | 10µM* | ? | ? | 1.59*
COc1cc(C2Nn3c(nnc3-c3ccccc3OC)S2)ccc1O (stereo not given) | 2.24µM* | -6.0 | ? | -11.5% | 0.631µM* | -0.5 | 0.252*
COc1cccc(-c2cnc3c(NC(C)=O)cc(-c4ccsc4)cn23)c1 | · | -14.0 | · | · | · | -10.3 | ·
Cc1ccc(-n2nc(CO)c(C(=O)NCc3cccs3)n2)cc1C | -27.4% | · | 15.8% | 2.7% | 10.1%[59 µM] | · | ·
O=C(O)CCC(=O)Nc1ccc(N2CCCCCC2)cc1 | -35.1% | 6.1 | 7.0% | ? | 0.891µM* | -11.6 | 0.71*
CCN(CC)c1ccc(NC(=O)CN2CCN(CC(=O)Nc3ccccc3F)CC2)cc1 | ? | -23.7 | -27.8% | ? | ? | -8.4 | 6.31*
O=C(Nc1ccc(F)cc1Cl)C1Cc2ccccc2N1C(=O)c1ccccc1 (stereo not given) | -6.6% | · | 2.2% | -10.2% | 30.2%[59 µM] | · | ·
COCC(=O)Nc1ccc(N(C)C)cc1 | -10.8% | -1.6 | 26.8% | 3.4% | 2.51µM* | -1.8 | 3.17*
COc1cc2c(NC3CCN(C)CC3)nc(N3CCCN(C)CC3)nc2cc1OCCCCCN | · | · | · | · | · | · | · | RGS4 inh=?
O=C(Nc1ccccc1)c1ccc(F)cc1F | 3.6% | -0.5 | 35.0% | · | · | 8.1 | ·
CCCCC(=O)NC(=S)Nc1cccc(NC(=O)CC)c1 | -20.9% | -7.2 | 16.0% | 3.3% | 41.3%[0.0925 µM] | -8.9 | ·
Cn1nnc(NC(=S)NC(=O)c2ccc3ccccc3c2)n1 | · | -2.8 | · | · | · | 5.5 | ·
C=CCOc1c(Cl)cc(CNc2ccc(N(C)C)cc2)cc1OC | 17.8µM* | ? | 15.8µM* | 25.1µM* | 1.78µM* | ? | 5.62*
O=C(NCCN1CCOCC1)NC1(C(F)(F)F)Oc2ccccc2O1 | -2.1% | 3.0 | 47.0% | 9.3% | ? | 5.6 | ?
